# Test results: paper PMC7862700, “An all-to-all approach to the identification of sequence-specific readers for epigenetic DNA modifications on cytosine”
# Legend:
# Assay in all cases: DAPPL (digital affinity profiling via proximity ligation, sequencing); 10 mM Tris-HCl pH 7.5, 50 mM NaCl, 1 mM DTT, 4% glycerol, room temperature, 30 min; GST-TFs on glutathione beads, 16-mer random dsDNA library, 0.1% formaldehyde crosslink after washing; high values mean tight binding
# Details in all cases: protein: recombinant; tags: N-terminal GST; dsDNA, one strand shown
# ELK1 = molecular target: T1, ELK1 (Homo sapiens, UniProt P19419 1-428)
# T1 sequence: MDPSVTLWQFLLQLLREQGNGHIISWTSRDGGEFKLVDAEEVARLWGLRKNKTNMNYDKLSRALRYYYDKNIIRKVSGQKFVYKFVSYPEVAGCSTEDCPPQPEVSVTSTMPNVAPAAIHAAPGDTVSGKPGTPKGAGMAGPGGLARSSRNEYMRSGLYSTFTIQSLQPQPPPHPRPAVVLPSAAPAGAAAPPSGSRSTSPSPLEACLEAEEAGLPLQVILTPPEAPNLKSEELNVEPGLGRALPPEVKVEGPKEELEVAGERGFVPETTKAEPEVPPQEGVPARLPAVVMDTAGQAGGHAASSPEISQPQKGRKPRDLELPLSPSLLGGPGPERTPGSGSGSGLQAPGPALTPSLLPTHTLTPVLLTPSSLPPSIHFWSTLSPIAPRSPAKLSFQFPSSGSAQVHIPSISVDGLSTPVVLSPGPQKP
# Outline: (§1)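 Human transcription factors were made in yeast as GST fusions, captured on glutathione beads and barcoded with DNA. With a tag-only sample included, the pool was incubated with 200 nmole of a random double-stranded 16-mer DNA library in Tris/NaCl/DTT/glycerol buffer at room temperature for 30 min, then crosslinked with 0.1% formaldehyde after washing, ligated by proximity, amplified and sequenced. For binding signal, each hexamer's read frequency for a factor is divided by its frequency for the tag-only sample.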
# ELF1 = ELF1 (Homo sapiens, UniProt P32519 1-619)
# Outline: as §1
# ELK3 = molecular target: T2, ELK3 (Homo sapiens, UniProt P41970 1-407)
# T2 sequence: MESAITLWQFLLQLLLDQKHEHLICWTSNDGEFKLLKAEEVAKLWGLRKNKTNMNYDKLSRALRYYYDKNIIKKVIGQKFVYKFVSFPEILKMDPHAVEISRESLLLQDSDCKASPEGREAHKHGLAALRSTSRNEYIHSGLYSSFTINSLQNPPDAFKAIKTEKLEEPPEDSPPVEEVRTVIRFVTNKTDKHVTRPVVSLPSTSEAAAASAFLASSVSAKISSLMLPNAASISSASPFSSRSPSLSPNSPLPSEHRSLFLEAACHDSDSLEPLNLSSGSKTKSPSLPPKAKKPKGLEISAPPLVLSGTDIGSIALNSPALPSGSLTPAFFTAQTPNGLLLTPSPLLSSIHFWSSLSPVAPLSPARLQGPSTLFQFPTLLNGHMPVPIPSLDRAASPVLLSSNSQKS
# Outline: as §1
# FEV = molecular target: T3, FEV (Homo sapiens, UniProt Q99581 1-238)
# T3 sequence: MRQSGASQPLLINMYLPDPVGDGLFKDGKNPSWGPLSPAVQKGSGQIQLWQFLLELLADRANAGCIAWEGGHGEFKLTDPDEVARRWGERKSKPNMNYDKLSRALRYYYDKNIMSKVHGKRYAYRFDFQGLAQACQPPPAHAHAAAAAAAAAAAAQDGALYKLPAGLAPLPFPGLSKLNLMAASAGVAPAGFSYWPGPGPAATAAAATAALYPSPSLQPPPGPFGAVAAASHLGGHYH
# Outline: as §1
# SPIC = molecular target: T4, SPIC (Homo sapiens, UniProt Q8N5J4 1-248)
# T4 sequence: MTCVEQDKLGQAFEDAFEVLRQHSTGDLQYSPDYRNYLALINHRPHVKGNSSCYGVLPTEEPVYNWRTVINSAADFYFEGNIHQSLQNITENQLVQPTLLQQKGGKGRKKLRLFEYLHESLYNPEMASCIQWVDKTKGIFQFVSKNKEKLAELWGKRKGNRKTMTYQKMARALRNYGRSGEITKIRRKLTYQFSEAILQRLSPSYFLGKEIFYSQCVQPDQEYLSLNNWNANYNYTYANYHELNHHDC
# Outline: as §1
# ELF3 = molecular target: T5, ELF3 (Homo sapiens, UniProt P78545 1-371)
# T5 sequence: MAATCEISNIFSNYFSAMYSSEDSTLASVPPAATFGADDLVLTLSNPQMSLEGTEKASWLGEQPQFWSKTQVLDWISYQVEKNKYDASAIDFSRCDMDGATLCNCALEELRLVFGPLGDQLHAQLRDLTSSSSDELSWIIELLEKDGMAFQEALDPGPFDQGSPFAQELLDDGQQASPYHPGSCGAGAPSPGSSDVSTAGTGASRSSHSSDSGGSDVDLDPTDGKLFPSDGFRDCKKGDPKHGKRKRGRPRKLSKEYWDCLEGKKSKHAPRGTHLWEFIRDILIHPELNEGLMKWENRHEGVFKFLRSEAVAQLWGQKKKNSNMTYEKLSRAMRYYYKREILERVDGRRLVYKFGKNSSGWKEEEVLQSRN
# Outline: as §1
# ETV3L = molecular target: T6, ETV3L (Homo sapiens, UniProt Q6ZN32 1-361)
# T6 sequence: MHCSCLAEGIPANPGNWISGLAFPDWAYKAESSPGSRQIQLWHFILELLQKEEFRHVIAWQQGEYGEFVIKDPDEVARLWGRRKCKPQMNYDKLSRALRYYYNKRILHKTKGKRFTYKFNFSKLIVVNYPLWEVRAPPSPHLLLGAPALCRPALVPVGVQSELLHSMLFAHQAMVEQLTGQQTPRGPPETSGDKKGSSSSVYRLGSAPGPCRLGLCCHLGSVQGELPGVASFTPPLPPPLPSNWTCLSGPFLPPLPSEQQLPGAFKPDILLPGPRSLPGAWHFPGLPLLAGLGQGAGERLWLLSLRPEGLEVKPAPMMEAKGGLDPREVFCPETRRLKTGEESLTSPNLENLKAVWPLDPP
# Outline: as §1
# ETV3 = molecular target: T7, ETV3 (Homo sapiens, UniProt P41162-2 1-143)
# T7 sequence: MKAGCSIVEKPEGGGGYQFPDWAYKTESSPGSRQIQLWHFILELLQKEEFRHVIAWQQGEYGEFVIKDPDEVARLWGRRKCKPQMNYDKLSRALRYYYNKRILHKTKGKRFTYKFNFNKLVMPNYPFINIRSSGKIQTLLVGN
# Outline: as §1
# ETV6 = ETV6 (Homo sapiens, UniProt P41212 1-452)
# Outline: as §1
# SPI1 = SPI1 (Homo sapiens, UniProt P17947 1-270)
# Outline: as §1
# CRX = CRX (Homo sapiens, UniProt O43186 1-299)
# Outline: as §1
# SPDEF = molecular target: T8, SPDEF (Homo sapiens, UniProt O95238 1-335)
# T8 sequence: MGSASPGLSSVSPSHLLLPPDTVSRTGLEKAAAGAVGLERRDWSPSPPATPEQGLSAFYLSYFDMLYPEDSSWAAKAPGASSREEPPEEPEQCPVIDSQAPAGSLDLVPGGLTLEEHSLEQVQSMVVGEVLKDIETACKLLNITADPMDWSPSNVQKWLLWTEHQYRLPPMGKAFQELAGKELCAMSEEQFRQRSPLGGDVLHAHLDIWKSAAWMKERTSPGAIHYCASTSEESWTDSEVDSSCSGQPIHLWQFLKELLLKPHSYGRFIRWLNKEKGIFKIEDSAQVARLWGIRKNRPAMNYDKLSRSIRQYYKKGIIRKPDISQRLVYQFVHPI
# Outline: as §1
# ETV7 = molecular target: T9, ETV7 (Homo sapiens, UniProt Q9Y603 1-341)
# T9 sequence: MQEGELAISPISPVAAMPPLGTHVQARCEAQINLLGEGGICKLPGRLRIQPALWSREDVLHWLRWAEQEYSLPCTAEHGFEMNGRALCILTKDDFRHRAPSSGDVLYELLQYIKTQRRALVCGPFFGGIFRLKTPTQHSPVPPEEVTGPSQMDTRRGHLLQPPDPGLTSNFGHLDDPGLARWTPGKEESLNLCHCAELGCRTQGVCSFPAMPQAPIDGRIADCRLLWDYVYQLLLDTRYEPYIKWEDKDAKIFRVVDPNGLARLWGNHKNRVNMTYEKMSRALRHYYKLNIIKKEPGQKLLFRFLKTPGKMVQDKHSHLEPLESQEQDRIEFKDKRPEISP
# Outline: as §1
# ETV2 = molecular target: T10, ETV2 (Homo sapiens, UniProt O00321 1-342)
# T10 sequence: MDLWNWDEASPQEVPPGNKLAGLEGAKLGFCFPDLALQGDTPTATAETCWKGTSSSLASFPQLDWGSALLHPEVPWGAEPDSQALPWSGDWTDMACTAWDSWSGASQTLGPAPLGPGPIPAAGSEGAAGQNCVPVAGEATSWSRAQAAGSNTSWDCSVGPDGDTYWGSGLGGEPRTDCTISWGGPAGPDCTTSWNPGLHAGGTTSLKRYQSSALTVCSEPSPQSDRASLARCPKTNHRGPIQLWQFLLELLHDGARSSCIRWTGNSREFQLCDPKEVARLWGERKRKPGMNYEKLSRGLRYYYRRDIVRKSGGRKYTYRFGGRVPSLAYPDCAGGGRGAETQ
# Outline: as §1
# SPIB = SPIB (Homo sapiens, UniProt Q01892 1-262)
# Outline: as §1
# ELK4 = molecular target: T11, ELK4 (Homo sapiens, UniProt P28324-2 1-405)
# T11 sequence: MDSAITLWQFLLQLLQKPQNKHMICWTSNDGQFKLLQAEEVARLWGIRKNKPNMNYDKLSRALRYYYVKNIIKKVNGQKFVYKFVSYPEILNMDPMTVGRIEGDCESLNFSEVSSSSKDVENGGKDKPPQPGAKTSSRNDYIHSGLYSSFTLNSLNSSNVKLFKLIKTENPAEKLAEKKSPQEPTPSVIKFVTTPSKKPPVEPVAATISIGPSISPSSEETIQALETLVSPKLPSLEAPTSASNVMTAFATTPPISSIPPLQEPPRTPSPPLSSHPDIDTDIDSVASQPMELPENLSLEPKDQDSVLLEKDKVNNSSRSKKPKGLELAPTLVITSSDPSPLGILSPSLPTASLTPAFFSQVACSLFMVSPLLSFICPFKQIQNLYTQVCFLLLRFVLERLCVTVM
# Outline: as §1
# ERF = molecular target: T12, ERF (Homo sapiens, UniProt P50548 1-548)
# T12 sequence: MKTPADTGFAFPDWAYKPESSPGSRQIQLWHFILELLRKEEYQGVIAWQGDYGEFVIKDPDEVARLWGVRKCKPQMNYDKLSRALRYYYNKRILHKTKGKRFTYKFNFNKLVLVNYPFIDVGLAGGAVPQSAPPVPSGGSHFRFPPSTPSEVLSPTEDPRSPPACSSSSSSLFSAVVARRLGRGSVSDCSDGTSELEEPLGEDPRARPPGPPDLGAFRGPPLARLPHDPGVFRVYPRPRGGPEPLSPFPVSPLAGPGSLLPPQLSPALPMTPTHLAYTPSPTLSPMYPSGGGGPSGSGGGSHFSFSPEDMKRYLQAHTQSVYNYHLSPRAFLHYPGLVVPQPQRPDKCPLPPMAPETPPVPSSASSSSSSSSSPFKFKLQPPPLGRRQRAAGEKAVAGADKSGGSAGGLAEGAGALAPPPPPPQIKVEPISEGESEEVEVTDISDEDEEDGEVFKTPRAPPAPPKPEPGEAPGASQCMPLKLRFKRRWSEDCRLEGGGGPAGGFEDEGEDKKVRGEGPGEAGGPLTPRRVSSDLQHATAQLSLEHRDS
# Outline: as §1
# Chain of ELF1 (P32519 whole entry): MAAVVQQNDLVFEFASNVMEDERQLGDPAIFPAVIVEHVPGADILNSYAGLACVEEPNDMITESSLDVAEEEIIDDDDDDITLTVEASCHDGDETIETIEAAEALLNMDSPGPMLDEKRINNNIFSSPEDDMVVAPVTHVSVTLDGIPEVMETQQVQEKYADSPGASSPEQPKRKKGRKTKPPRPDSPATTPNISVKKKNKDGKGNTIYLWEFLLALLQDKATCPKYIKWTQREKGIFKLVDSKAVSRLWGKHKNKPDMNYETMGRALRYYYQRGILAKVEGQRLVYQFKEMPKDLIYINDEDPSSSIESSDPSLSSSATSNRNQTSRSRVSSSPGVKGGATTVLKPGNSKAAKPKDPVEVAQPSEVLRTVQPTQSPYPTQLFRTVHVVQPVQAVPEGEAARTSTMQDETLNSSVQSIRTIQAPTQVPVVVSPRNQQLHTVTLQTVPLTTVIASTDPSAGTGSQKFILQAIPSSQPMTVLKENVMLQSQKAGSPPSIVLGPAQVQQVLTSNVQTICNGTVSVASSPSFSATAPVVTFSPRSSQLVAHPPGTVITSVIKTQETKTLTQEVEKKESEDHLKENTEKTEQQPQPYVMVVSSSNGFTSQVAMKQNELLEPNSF
# Chain of CRX (O43186 whole entry): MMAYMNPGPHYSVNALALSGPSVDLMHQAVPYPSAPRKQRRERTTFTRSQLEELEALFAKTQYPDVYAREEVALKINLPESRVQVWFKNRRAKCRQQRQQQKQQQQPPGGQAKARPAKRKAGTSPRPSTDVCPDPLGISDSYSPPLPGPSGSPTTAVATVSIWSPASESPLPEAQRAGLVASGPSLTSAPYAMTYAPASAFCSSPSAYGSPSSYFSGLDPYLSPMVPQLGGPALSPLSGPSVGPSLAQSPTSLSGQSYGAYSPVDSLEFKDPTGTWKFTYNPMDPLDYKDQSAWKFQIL
# Chain of SPIB (Q01892 whole entry): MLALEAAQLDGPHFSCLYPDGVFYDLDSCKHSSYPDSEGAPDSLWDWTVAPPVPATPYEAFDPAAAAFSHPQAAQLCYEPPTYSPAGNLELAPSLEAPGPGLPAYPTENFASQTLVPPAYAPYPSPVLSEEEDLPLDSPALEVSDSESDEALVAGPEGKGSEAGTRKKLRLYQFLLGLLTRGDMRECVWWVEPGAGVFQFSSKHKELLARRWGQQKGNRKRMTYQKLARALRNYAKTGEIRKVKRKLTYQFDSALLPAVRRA
# Chain of ETV6 (P41212 whole entry): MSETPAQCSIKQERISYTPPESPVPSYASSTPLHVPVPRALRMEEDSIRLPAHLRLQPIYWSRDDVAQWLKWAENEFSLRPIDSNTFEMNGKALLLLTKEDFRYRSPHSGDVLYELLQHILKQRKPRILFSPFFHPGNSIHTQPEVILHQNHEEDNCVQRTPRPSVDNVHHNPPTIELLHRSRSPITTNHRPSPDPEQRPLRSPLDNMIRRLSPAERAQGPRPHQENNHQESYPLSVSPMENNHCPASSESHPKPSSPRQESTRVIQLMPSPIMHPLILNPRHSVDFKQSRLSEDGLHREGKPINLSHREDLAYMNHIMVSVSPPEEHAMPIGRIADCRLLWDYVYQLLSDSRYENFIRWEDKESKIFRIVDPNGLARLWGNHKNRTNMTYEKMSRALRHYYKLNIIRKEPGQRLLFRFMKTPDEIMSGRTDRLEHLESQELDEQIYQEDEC
sequence,measurement,setting,value
GGTTAC,binding signal,ELK1,"1.05 fold enrichment (6-mer frequency, TF over GST control)"
same,binding signal,ELF1,"1.01 fold enrichment (6-mer frequency, TF over GST control)"
same,binding signal,ELK3,"1.04 fold enrichment (6-mer frequency, TF over GST control)"
same,binding signal,FEV,"1 fold enrichment (6-mer frequency, TF over GST control)"
same,binding signal,SPIC,"1.05 fold enrichment (6-mer frequency, TF over GST control)"
same,binding signal,ELF3,"1.07 fold enrichment (6-mer frequency, TF over GST control)"
same,binding signal,ETV3L,"1.01 fold enrichment (6-mer frequency, TF over GST control)"
same,binding signal,ETV3,"1.01 fold enrichment (6-mer frequency, TF over GST control)"
same,binding signal,ETV6,"1.02 fold enrichment (6-mer frequency, TF over GST control)"
GTGGTT,binding signal,SPI1,"1.02 fold enrichment (6-mer frequency, TF over GST control)"
same,binding signal,ELK3,"1.01 fold enrichment (6-mer frequency, TF over GST control)"
same,binding signal,SPIC,"1.01 fold enrichment (6-mer frequency, TF over GST control)"
same,binding signal,ELF3,"1.1 fold enrichment (6-mer frequency, TF over GST control)"
GATCAC,binding signal,ELK1,"1.01 fold enrichment (6-mer frequency, TF over GST control)"
same,binding signal,ELF1,"1.02 fold enrichment (6-mer frequency, TF over GST control)"
same,binding signal,ELK3,"1.16 fold enrichment (6-mer frequency, TF over GST control)"
same,binding signal,SPIC,"1.01 fold enrichment (6-mer frequency, TF over GST control)"
same,binding signal,ELF3,"1.04 fold enrichment (6-mer frequency, TF over GST control)"
same,binding signal,CRX,"1.09 fold enrichment (6-mer frequency, TF over GST control)"
same,binding signal,SPDEF,"1 fold enrichment (6-mer frequency, TF over GST control)"
AGCATG,binding signal,SPIC,"1.07 fold enrichment (6-mer frequency, TF over GST control)"
same,binding signal,ETV3L,"1.02 fold enrichment (6-mer frequency, TF over GST control)"
AAGGCC,binding signal,SPIC,"1.06 fold enrichment (6-mer frequency, TF over GST control)"
same,binding signal,ETV7,"1.01 fold enrichment (6-mer frequency, TF over GST control)"
GTGCCG,binding signal,SPIC,"1.03 fold enrichment (6-mer frequency, TF over GST control)"
same,binding signal,ETV2,"1.01 fold enrichment (6-mer frequency, TF over GST control)"
GCAGAT,binding signal,SPIB,"1.02 fold enrichment (6-mer frequency, TF over GST control)"
same,binding signal,SPIC,"1 fold enrichment (6-mer frequency, TF over GST control)"
same,binding signal,ELK4,"1.04 fold enrichment (6-mer frequency, TF over GST control)"
same,binding signal,ETV2,"1.17 fold enrichment (6-mer frequency, TF over GST control)"
same,binding signal,CRX,"1.21 fold enrichment (6-mer frequency, TF over GST control)"
GGCGTT,binding signal,SPI1,"1.03 fold enrichment (6-mer frequency, TF over GST control)"
same,binding signal,SPIB,"1.05 fold enrichment (6-mer frequency, TF over GST control)"
same,binding signal,ELK3,"1.02 fold enrichment (6-mer frequency, TF over GST control)"
same,binding signal,FEV,"1.01 fold enrichment (6-mer frequency, TF over GST control)"
same,binding signal,SPIC,"1.08 fold enrichment (6-mer frequency, TF over GST control)"
same,binding signal,ETV2,"1.13 fold enrichment (6-mer frequency, TF over GST control)"
same,binding signal,ELF3,"1.1 fold enrichment (6-mer frequency, TF over GST control)"
same,binding signal,ERF,"1.01 fold enrichment (6-mer frequency, TF over GST control)"
same,binding signal,ETV3L,"1.09 fold enrichment (6-mer frequency, TF over GST control)"
